Laboratory results published in PubChem BioAssay AID1159580 (chemical genetic matrix, 2015).
About 2,000 (36%) of roughly 5,500 compounds were called active. Roughly 18% stayed inconclusive and do not appear here. No stated cut-off is given here; in the data, active means normalized growth mostly below about 0.91 (no sharp cut-off); inconclusive means no clear call, values can overlap the other calls; inactive means mostly above about 0.92. The list shows a part of the results.

Test: chemical genetic growth profiling, strain panel (AID 1159580);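 further: tested at 20 µM; growth read once vehicle control cultures reached saturation at 30 °C; 1 = growth at the plate median or of vehicle wells; lower values mean less growth of the strain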
Details: growth OD

Measured: normalized growth

Cc1ccsc1/C=C/C1=NCCCN1C
inactive: S. cerevisiae deletion strains, locus YJR075W, strain HOC1, hits give low values 0.991 | S. cerevisiae deletion strains, locus YKL009W, strain mrt4, hits give low values 0.982 | S. cerevisiae deletion strains, locus YKL068W, hits give low values 0.967 | S. cerevisiae deletion strains, locus YKL085W, strain MDH1 (second series), hits give low values 0.979 | S. cerevisiae deletion strains, locus YKL085W, strain MDH1, hits give low values 0.979 | S. cerevisiae deletion strains, locus YKL160W, strain elf1, hits give low values 0.999 | S. cerevisiae deletion strains, locus YKL190W, strain CNB1, hits give low values 1.02 | S. cerevisiae deletion strains, locus YKR001C, strain vps1, hits give low values 0.944 | S. cerevisiae deletion strains, locus YKR026C, strain gcn3, hits give low values 0.994 | S. cerevisiae deletion strains, locus YKR091W, strain srl3, hits give low values 0.994 | S. cerevisiae deletion strains, locus YLL001W, strain dnm1, hits give low values 0.979 | S. cerevisiae deletion strains, locus YLL026W, hits give low values 0.99 | S. cerevisiae deletion strains, locus YLL041C, strain sdh2, hits give low values 0.988 | S. cerevisiae deletion strains, locus YLR027C, strain aat2, hits give low values 0.998 | S. cerevisiae deletion strains, locus YLR039C, strain RIC1, hits give low values 0.947 | S. cerevisiae deletion strains, locus YLR058C, strain SHM2, hits give low values 1.01 | S. cerevisiae deletion strains, locus YLR102C, strain apc9, hits give low values 0.984 | S. cerevisiae deletion strains, locus YLR113W, strain HOG1, hits give low values 0.963 | S. cerevisiae deletion strains, locus YLR221C, strain rsa3, hits give low values 0.983 | S. cerevisiae deletion strains, locus YLR258W, strain gsy2, hits give low values 0.988 | S. cerevisiae deletion strains, locus YLR262C, strain YPT6 (second series), hits give low values 0.97 | S. cerevisiae deletion strains, locus YLR262C, strain YPT6, hits give low values 0.946 | S. cerevisiae deletion strains, locus YLR268W, strain sec22, hits give low values 0.93 | S. cerevisiae deletion strains, locus YLR320W, strain mms22, hits give low values 0.991 | S. cerevisiae deletion strains, locus YLR330W, strain CHS5, hits give low values 1 | S. cerevisiae deletion strains, locus YLR342W, strain FKS1 (second series), hits give low values 1.08 | S. cerevisiae deletion strains, locus YLR342W, strain FKS1, hits give low values 1 | S. cerevisiae deletion strains, locus YLR357W, strain rsc2, hits give low values 0.967 | S. cerevisiae deletion strains, locus YLR370C, strain arc18, hits give low values 0.977 | S. cerevisiae deletion strains, locus YLR371W, strain rom2, hits give low values 0.973 | S. cerevisiae deletion strains, locus YLR384C, strain iki3, hits give low values 0.99 | S. cerevisiae deletion strains, locus YLR418C, strain cdc73, hits give low values 0.956 | S. cerevisiae deletion strains, locus YML016C, strain PPZ1, hits give low values 1.01 | S. cerevisiae deletion strains, locus YML032C, strain rad52, hits give low values 0.958 | S. cerevisiae deletion strains, locus YML120C, strain ndi1, hits give low values 0.991 | S. cerevisiae deletion strains, locus YML124C, strain tub3, hits give low values 0.991 | S. cerevisiae deletion strains, locus YMR058W, strain fet3, hits give low values 0.987 | S. cerevisiae deletion strains, locus YMR078C, strain ctf18, hits give low values 0.975 | S. cerevisiae deletion strains, locus YMR125W, strain sto1, hits give low values 0.994 | S. cerevisiae deletion strains, locus YMR129W, hits give low values 0.99 | S. cerevisiae deletion strains, locus YMR205C, strain PFK2, hits give low values 0.987 | S. cerevisiae deletion strains, locus YMR223W, strain ubp8, hits give low values 1.02 | S. cerevisiae deletion strains, locus YMR231W, strain pep5, hits give low values 0.987 | S. cerevisiae deletion strains, locus YMR263W, strain SAP30, hits give low values 0.994 | S. cerevisiae deletion strains, locus YMR307W, strain GAS1, hits give low values 1.07 | S. cerevisiae deletion strains, locus YNL067W, strain RPL9B, hits give low values 0.98 | S. cerevisiae deletion strains, locus YNL071W, strain lat1, hits give low values 0.988 | S. cerevisiae deletion strains, locus YNL128W, strain TEP1, hits give low values 1 | S. cerevisiae deletion strains, locus YNL153C, strain GIM3, hits give low values 1 | S. cerevisiae deletion strains, locus YNL183C, strain NPR1, hits give low values 0.952 | S. cerevisiae deletion strains, locus YNL209W, strain ssb2, hits give low values 0.984 | S. cerevisiae deletion strains, locus YNL233W, strain BNI4, hits give low values 1.01 | S. cerevisiae deletion strains, locus YNL248C, strain rpa49, hits give low values 0.997 | S. cerevisiae deletion strains, locus YNL250W, strain rad50, hits give low values 0.997 | S. cerevisiae deletion strains, locus YNL271C, strain bni1, hits give low values 0.976 | S. cerevisiae deletion strains, locus YNL298W, strain CLA4, hits give low values 0.974 | S. cerevisiae deletion strains, locus YNL307C, strain MCK1, hits give low values 0.976 | S. cerevisiae deletion strains, locus YNL322C, strain KRE1 (second series), hits give low values 0.987 | S. cerevisiae deletion strains, locus YNL322C, strain KRE1, hits give low values 1 | S. cerevisiae deletion strains, locus YNR049C, strain mso1, hits give low values 0.987 | S. cerevisiae deletion strains, locus YNR052C, strain pop2, hits give low values 0.976 | S. cerevisiae deletion strains, locus YOL006C, strain TOP1, hits give low values 0.921 | S. cerevisiae deletion strains, locus YOL012C, strain htz1 1.13 | S. cerevisiae deletion strains, locus YOL147C, strain pex11, hits give low values 0.992 | S. cerevisiae deletion strains, locus YOR001W, strain rrp6, hits give low values 1.01 | S. cerevisiae deletion strains, locus YOR061W, strain CKA2, hits give low values 1.01 | S. cerevisiae deletion strains, locus YOR069W, strain VPS5, hits give low values 1.01 | S. cerevisiae deletion strains, locus YOR070C, strain gyp1, hits give low values 0.983 | S. cerevisiae deletion strains, locus YOR080W, strain dia2, hits give low values 0.989 | S. cerevisiae deletion strains, locus YOR083W, strain WHI5, hits give low values 0.998 | S. cerevisiae deletion strains, locus YOR106W, strain vam3, hits give low values 0.994 | S. cerevisiae deletion strains, locus YOR136W, strain idh2, hits give low values 0.972 | S. cerevisiae deletion strains, locus YOR144C, strain elg1, hits give low values 0.977 | S. cerevisiae deletion strains, locus YOR184W, strain ser1, hits give low values 0.94 | S. cerevisiae deletion strains, locus YOR231W, strain MKK1, hits give low values 0.979 | S. cerevisiae deletion strains, locus YOR265W, strain rbl2, hits give low values 1.01 | S. cerevisiae deletion strains, locus YOR270C, strain vph1, hits give low values 1.01 | S. cerevisiae deletion strains, locus YOR290C, strain snf2, hits give low values 1 | S. cerevisiae deletion strains, locus YOR316C, strain cot1, hits give low values 0.956 | S. cerevisiae deletion strains, locus YPL051W, strain arl3, hits give low values 0.993 | S. cerevisiae deletion strains, locus YPL055C, strain LGE1, hits give low values 0.954 | S. cerevisiae deletion strains, locus YPL078C, strain atp4, hits give low values 0.992 | S. cerevisiae deletion strains, locus YPL106C, strain sse1, hits give low values 0.996 | S. cerevisiae deletion strains, locus YPL240C, strain hsp82, hits give low values 0.988 | S. cerevisiae deletion strains, locus YPL241C, strain CIN2, hits give low values 1.01 | S. cerevisiae deletion strains, locus YPL256C, strain CLN2, hits give low values 0.939 | S. cerevisiae deletion strains, locus YPR119W, strain clb2, hits give low values 0.981 | S. cerevisiae deletion strains, locus YPR141C, strain kar3, hits give low values 0.979 | S. cerevisiae deletion strains, locus YPR163C, strain tif3, hits give low values 0.983 | S. cerevisiae deletion strains, locus YPR167C, strain met16, hits give low values 0.97 | S. cerevisiae deletion strains, strain wtn01, hits give low values 0.949 | S. cerevisiae strains, strain wild type, hits give low values 1.01
